{"source": "PubChem BioAssay AID504333", "about": "(National Center for Advancing Translational Sciences (NCATS), 2011)", "note": "Screen size: about 360,000 compounds; about 16,000 (4.4%) were called active. Inconclusive results (about 9%) are left out. Calls follow the shape of the dose curve; as a rule, active = well fitted inhibition curve with a large enough effect; inconclusive = small, poorly fitted or top-dose-only effect; inactive = no such curve, though single readings can be large or run the other way. This excerpt belongs to a sample that is enriched for actives. % is scaled to controls: 0 for no effect and ±100 for the full control effect; potency is read from the fitted curve at half-maximal effect."}
{"target": "Bromodomain adjacent to zinc finger domain protein 2B (Homo sapiens) (UniProt Q9UIF8)", "sequence (Q9UIF8 whole entry, looked up, the tested form may be a part)": "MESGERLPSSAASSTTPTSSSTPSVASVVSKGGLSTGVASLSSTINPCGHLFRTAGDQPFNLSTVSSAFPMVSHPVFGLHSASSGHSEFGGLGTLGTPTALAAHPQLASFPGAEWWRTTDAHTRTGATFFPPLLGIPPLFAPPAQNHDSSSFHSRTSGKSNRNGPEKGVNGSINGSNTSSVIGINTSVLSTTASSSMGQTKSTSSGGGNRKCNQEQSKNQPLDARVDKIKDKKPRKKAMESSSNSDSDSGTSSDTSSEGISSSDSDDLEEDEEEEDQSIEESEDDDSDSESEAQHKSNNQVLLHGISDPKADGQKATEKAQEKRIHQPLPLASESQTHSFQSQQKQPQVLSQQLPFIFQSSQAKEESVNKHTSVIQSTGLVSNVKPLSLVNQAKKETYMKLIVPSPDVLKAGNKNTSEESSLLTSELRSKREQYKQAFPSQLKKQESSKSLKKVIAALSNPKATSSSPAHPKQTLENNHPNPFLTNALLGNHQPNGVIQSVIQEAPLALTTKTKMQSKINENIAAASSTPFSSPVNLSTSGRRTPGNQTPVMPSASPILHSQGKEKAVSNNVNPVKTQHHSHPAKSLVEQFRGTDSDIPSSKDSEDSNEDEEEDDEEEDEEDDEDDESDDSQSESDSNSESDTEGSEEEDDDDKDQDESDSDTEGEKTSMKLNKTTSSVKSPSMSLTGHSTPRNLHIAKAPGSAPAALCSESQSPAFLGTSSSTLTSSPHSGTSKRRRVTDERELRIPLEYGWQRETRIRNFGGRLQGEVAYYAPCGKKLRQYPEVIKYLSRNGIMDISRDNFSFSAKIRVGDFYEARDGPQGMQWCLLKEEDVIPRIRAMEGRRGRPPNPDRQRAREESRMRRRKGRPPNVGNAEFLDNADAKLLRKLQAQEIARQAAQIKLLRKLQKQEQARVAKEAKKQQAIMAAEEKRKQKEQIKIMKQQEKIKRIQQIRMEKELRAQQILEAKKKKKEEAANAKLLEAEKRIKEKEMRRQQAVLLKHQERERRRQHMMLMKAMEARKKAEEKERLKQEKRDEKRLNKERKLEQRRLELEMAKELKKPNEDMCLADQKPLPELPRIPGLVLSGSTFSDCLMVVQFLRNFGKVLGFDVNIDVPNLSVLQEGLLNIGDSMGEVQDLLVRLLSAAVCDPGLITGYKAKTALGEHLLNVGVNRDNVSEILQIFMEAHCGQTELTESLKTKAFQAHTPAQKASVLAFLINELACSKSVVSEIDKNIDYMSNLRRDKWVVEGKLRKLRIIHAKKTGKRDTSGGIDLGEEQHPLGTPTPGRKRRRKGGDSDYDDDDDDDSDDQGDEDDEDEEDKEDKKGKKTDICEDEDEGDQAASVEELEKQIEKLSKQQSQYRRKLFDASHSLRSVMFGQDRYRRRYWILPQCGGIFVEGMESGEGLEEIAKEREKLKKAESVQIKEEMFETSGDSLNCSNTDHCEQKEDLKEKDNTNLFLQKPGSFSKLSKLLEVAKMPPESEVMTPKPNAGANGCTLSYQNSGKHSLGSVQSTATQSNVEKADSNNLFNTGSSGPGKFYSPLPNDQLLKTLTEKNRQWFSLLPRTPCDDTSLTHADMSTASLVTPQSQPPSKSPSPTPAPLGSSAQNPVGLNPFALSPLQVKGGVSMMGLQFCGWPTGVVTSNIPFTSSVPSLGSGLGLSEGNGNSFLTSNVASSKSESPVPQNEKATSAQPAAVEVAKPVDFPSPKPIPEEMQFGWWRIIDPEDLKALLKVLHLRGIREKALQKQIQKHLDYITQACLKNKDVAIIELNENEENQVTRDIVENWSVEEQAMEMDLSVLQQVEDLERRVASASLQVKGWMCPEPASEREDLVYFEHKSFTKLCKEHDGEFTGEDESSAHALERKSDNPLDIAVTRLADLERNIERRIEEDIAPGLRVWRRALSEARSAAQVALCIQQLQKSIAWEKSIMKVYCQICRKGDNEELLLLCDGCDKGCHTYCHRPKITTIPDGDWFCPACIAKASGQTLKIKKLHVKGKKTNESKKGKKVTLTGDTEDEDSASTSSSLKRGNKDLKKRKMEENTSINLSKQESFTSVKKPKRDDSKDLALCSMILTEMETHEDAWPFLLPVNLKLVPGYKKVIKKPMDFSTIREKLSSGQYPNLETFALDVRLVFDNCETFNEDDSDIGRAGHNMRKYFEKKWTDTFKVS", "test": "qHTS Assay for Inhibitors of BAZ2B; also: nearly all actives have a fitted effect of over 60% in size", "details": "AlphaScreen BAZ2B-H3K14Ac peptide displacement; series mostly up to 114 µM; activity change, negative = inhibition: at the top concentration", "source_text": "BAZ2B (bromodomain adjacent to zinc finger domain, 2B) belongs to a family of ubiquitously expressed bromodomain containing proteins, which biological function has not yet been elucidated. […] The interaction of BAZ2B with ISWI mediated by the BAZ1 motif has recently been described. […] The protocol is based on the AlphaScreen (PerkinElmer) displacement assay developed by NCGC [5], but uses the peptide ligand Biot-H3K14Ac, a high affinity binding partner for BAZ2B, in an AlphaScreen format. Although AlphaScreen has significant advantages with its utility in a variety of epigenetic target assays, the primary screening data provided in this deposition should be used with caution due to the prevalence of screening artifacts. The top compound concentration tested was 110uM in this assay, which increases number of actives and potential artifacts. An AlphaScreen counterscreen is highly recommended to be run against any putative actives to eliminate non-specific artifacts. Alternatively, one can use other AlphaScreen assays in PubChem to filter out promiscuous hits. Eberharter, A. et al. ACF1 improves the effectiveness of nucleosome mobilization by ISWI through PHD-histone contacts. The EMBO journal 23, 4029-4039. 2004. PMID: 15457208 [2] Jones, M.H. et al. A novel family of bromodomain genes. Genomics 63, 40-45. 2000. PMID: 10662543 [3] Yasgar, et al. Compound Management for Quantitative High-Throughput Screening. JALA. 2008 Apr;13(2):79-89. PMID: 18496600 [4] Inglese, et al. Quantitative high-throughput screening: a titration-based approach that efficiently identifies biological activities in large chemical libraries. Proc Natl Acad Sci. 1;103(31):11473-8. 2006. PMID: 16864780 [5] Quinn et al. A chemiluminescence-based method for identification of histone lysine methyltransferase inhibitors. Mol Biosyst 6(5): 782-8. 2010. PMID: 20567762 [6] Baell,Holloway. New substructure filters for removal of pan assay interference compounds (PAINS) from screening libraries and for their exclusion in bioassays. J Med Chem. 53(7):2719-40. 2010. PMID: 20131845 NIH Molecular Libraries Probe Production Network [MLPCN] NIH Chemical Genomics Center [NCGC] Structural Genomics Consortium (SGC) NIH Grant: 5U54 MH084681-02\nTo each well of a 1,536w plate, 2ul of BAZ2B protein (final 50nM) and 1ul biotinylated histone peptide acetylated at Lys14 [b-H3(5-23)K14Ac] (final 50nM) were added in 1x PBS buffer, pH 7.4, containing 0.01% Tween-20, using a nanoliter dispenser. Formation of a protein-peptide complex proceeded at room temperature for 30 min. A Kalypsys pin-tool was employed to transfer 23 nL of library compound solution in DMSO to each well. Following a 30 min incubation of the protein-peptide complex with compounds at room temperature, a mixture of 40 ug/mL each streptavidin-coated donor and nickel chelate acceptor AlphaScreen beads (final 10 ug/mL) were added in a 1ul dispense for a final volume of 4ul. A brief centrifugation followed (1000rpm, 1 min) and were then incubated protected from the light for 20 min at room temperature. Plates were read on an EnVision multilabel plate reader using the 1,536 plate HTS AlphaScreen aperture (excitation time 80 ms, measurement time 240 ms)."}
{"smiles": "Cc1nc2nc(SCC(=O)NC3CCC(C)CC3)nn2c(C)c1Cc1ccccc1Cl", "note": "(stereo not given)", "activity change, negative = inhibition": "-13.3% (inactive)"}
{"smiles": "COc1ccccc1-c1nnc(SCC(N)=O)o1", "activity change, negative = inhibition": "-1.92% (inactive)"}
{"smiles": "Cc1cc(C(=O)O)ccc1[N+](=O)[O-]", "activity change, negative = inhibition": "-31.3% (inactive)"}
{"smiles": "COc1ccc(Nc2nc(=O)[nH]nc2C)cc1", "activity change, negative = inhibition": "1.81% (inactive)"}
{"smiles": "CCCc1nc2ccccc2c(=O)n1/N=C/c1ccc(O)c(O)c1", "Potency": "56.2 µM (active)"}
{"smiles": "COc1ccc(CNC(=O)c2cc3c(s2)-c2ccccc2OC3)cc1", "activity change, negative = inhibition": "1.59% (inactive)"}
{"smiles": "CCc1nnc(NS(=O)(=O)c2ccc(NC(=S)NC(=O)c3cccs3)cc2)s1", "activity change, negative = inhibition": "-22.8% (inactive)"}
{"smiles": "CCOc1ccc(C(=O)N2CCN(CCc3ccccn3)CC2)cc1", "activity change, negative = inhibition": "-16.1% (inactive)"}
{"smiles": "O=C(NCCCn1ccnc1)c1cc2c(s1)CCCC2", "Potency": "56.2 µM (active)"}
{"smiles": "Cc1ccc(CCNC(=O)Cn2c(-c3cccs3)cc3cc(F)ccc32)cc1", "activity change, negative = inhibition": "-8.55% (inactive)"}
{"smiles": "CCC(=O)N1N=C(c2ccc(OC)cc2)CC1c1cn(-c2ccccc2)nc1-c1cccs1", "note": "(stereo not given)", "activity change, negative = inhibition": "-5.53% (inactive)"}
{"smiles": "O=C(CN1CCCCCC1)Nc1c(Cl)cc(Cl)cc1Cl", "activity change, negative = inhibition": "-1.52% (inactive)"}
{"smiles": "CCn1nc(C(=O)Nc2ccc(N3CCOCC3)cc2)c2ccccc2c1=O", "activity change, negative = inhibition": "-3.8% (inactive)"}
{"smiles": "CSc1ccc(C2c3c(oc4ccccc4c3=O)C(=O)N2CCCN2CCOCC2)cc1", "note": "(stereo not given)", "activity change, negative = inhibition": "-3.97% (inactive)"}
{"smiles": "COc1ccccc1N1CCN(Cc2cc(OC)c3c(c2)OCO3)CC1", "activity change, negative = inhibition": "-11% (inactive)"}
{"smiles": "COc1ccc(C2C(=O)N(C3CCCCCC3)CC(=O)N2CCc2ccc(Cl)cc2)cc1OC", "note": "(stereo not given)", "activity change, negative = inhibition": "-16.9% (inactive)"}
{"smiles": "COc1ccc(/C=C2\\SC(=O)N(CCC(=O)NCCCn3ccnc3)C2=O)cc1", "activity change, negative = inhibition": "-34.5% (inactive)"}
{"smiles": "COc1ccc(NC(=O)c2ccc3nc(CCc4ccccc4)oc3c2)c(OC)c1", "activity change, negative = inhibition": "10.2% (inactive)"}
{"smiles": "O=C(CCc1nc(CN2CCN(S(=O)(=O)c3ccc(Br)cc3)CC2)no1)N1CCCCC1", "activity change, negative = inhibition": "-19.9% (inactive)"}
{"smiles": "N#C/C(=C\\c1ccc(O)c(O)c1)C(=O)NCc1ccccc1", "Potency": "12.6 µM (active)"}
{"smiles": "CCOc1ccc(C2c3[nH]c4ccccc4c3CCN2Cc2cccn2-c2ncccn2)cc1", "note": "(stereo not given)", "Potency": "28.2 µM (active)"}
{"smiles": "Cc1ccccc1NC(=O)Cn1c(=O)n(CCc2ccccc2)c(=O)c2ccccc21", "activity change, negative = inhibition": "1.27% (inactive)"}
{"smiles": "O=C(NCCCNCc1ccccc1)c1ccc(/C=N/O)nc1", "Potency": "50.1 µM (active)"}
{"smiles": "CCc1ccccc1NS(=O)(=O)c1ccc2nc(-c3ccccc3)[nH]c2c1", "activity change, negative = inhibition": "-12.9% (inactive)"}
{"smiles": "CCOc1cccc(CC(=O)N2CCc3c([nH]c4ccccc34)C2c2ccc(OC)cc2)c1OCC", "note": "(stereo not given)", "activity change, negative = inhibition": "-24.8% (inactive)"}
{"smiles": "CCOc1ccc(-c2cc(C)n3nc(C(=O)Nc4ccc(C)c(C)c4)cc3n2)cc1", "activity change, negative = inhibition": "-6.73% (inactive)"}
{"smiles": "CN(C(=O)COC(=O)c1nc(Cl)ccc1Cl)C1CCS(=O)(=O)C1", "note": "(stereo not given)", "activity change, negative = inhibition": "0.742% (inactive)"}
{"smiles": "CC(=O)c1cccc(Nc2ccc3cc(S(=O)(=O)N4CCC(C)CC4)ccc3n2)c1", "activity change, negative = inhibition": "9.61% (inactive)"}
{"smiles": "Cc1ccc(NC(=O)CCCn2c(=O)c3cccn3c3ccccc32)cc1Cl", "Potency": "50.1 µM (active)"}
{"smiles": "CCOc1ccccc1OCCCNCc1ccccc1", "Potency": "79.4 µM (active)"}
{"smiles": "CCOC(=O)c1[nH]c2c(c1-c1ccccc1)C(=O)CC(c1ccc(Cl)cc1)C2", "note": "(stereo not given)", "activity change, negative = inhibition": "3.42% (inactive)"}
{"smiles": "COc1ccc(-c2cc(-c3nc(-c4cc(OC)c(OC)c(OC)c4)no3)[nH]n2)c(OC)c1", "activity change, negative = inhibition": "-1.15% (inactive)"}
{"smiles": "CSc1ccc(CCNC(=O)c2cc(C)nc3c2c(C)nn3-c2cccc(F)c2)cc1", "activity change, negative = inhibition": "17.5% [at 57.1 µM] (inactive)"}
{"smiles": "CCN(CC)c1ccc(NC(=O)CN2CCN(CC(=O)Nc3ccc(Cl)cc3)CC2)cc1", "Potency": "20 µM (active)"}
{"smiles": "O=C(Cn1c(=O)n(Cc2ccccc2)c(=O)c2sc3ccccc3c21)Nc1ccccc1F", "activity change, negative = inhibition": "2.08% (inactive)"}
{"smiles": "Cc1cc(=O)n2[nH]c(-c3cccc(Cl)c3)cc2n1", "activity change, negative = inhibition": "-1.33% (inactive)"}
{"smiles": "COc1cc(-c2noc(-c3ccc(N4CCCC4)c([N+](=O)[O-])c3)n2)cc(OC)c1OC", "activity change, negative = inhibition": "-9.72% (inactive)"}
{"smiles": "COc1ccc(NC(=O)CSc2nc3ncccc3[nH]2)c(OC)c1", "activity change, negative = inhibition": "19.4% (inactive)"}
{"smiles": "COc1ccccc1C(=O)Nc1c(C(=O)Nc2ccc(C)cc2)oc2ccccc12", "activity change, negative = inhibition": "-20.1% (inactive)"}
{"smiles": "COc1ccc(-c2c3c(=O)n(C)c(=O)n(C)c3c3c(C)nc4ccccc4n23)cc1", "activity change, negative = inhibition": "4.79% (inactive)"}
{"smiles": "Cc1cccc(C2c3[nH]c4ccccc4c3CCN2C(=O)c2cc(-c3cccn3C)n[nH]2)n1", "note": "(stereo not given)", "Potency": "12.6 µM (active)"}
{"smiles": "CC1=NN(c2ccccc2)C(=O)C1C(=O)c1ccc([N+](=O)[O-])cc1", "note": "(stereo not given)", "activity change, negative = inhibition": "-13.4% (inactive)"}
{"smiles": "Cc1cc(Br)ccc1NC(=S)NC1CCCC1", "activity change, negative = inhibition": "-19.8% (inactive)"}
{"smiles": "COc1cccc(-c2nc(S(=O)(=O)c3ccc(C)cc3)c(NCc3ccccc3)o2)c1", "activity change, negative = inhibition": "17.1% (inactive)"}
{"smiles": "CCOC(=O)c1ccc[n+](CC(=O)Nc2ccccc2OC(F)F)c1", "activity change, negative = inhibition": "-1.09% (inactive)"}
{"smiles": "COc1ccc(CCNC(=O)CCc2c(C)nc3c(c(C)nn3-c3ccc(C)c(C)c3)c2C)c(OC)c1OC", "activity change, negative = inhibition": "-17% (inactive)"}
{"smiles": "CCOC(=O)c1c(S(=O)(=O)N2CCCC(C(=O)NCc3ccc(F)cc3)C2)c(C)n(CC)c1C", "note": "(stereo not given)", "activity change, negative = inhibition": "-11.7% (inactive)"}
{"smiles": "CCN(Cc1ccccc1)C(=O)c1cn(-c2cccc(OC)c2)c(=O)c2ccccc12", "activity change, negative = inhibition": "1.06% (inactive)"}
{"smiles": "Cc1ccccc1-n1c(=O)c2ccccc2n(Cc2ccc(F)cc2)c1=O", "activity change, negative = inhibition": "0.401% (inactive)"}
{"smiles": "CC(=O)c1cc(-c2ccccc2)n(CCC(=O)NC2CCCCCC2)c1C", "Potency": "50.1 µM (active)"}
